B1: unnamed (peptide)
chain: LPPPPPPPPPPPLPQ
B2: unnamed (peptide)
chain: QQEQNTPPLPPKPKS
B3: unnamed (peptide)
chain: FLIKFTPKFPQSIDH

target: SpBzz1-D2; test: SPOT peptide array binding signal intensity (averaged, normalized) (arbitrary units (background-subtracted, floor 0; scale differs between SH3 domains)); higher = stronger binding of the SH3 domain to the peptide
Method in brief: (§1)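 E. coli BL21(DE3) was used to express GST-fused SH3 domains from four yeast species, which were then purified on glutathione Sepharose. These were incubated at 10 μg/ml in TBS-based blocking buffer overnight at 4°C on cellulose membranes carrying synthetic 15-mer peptides, in which cysteines were replaced by serines. Binding signal is the replicate average of normalized, background-subtracted spot intensity, in arbitrary units that differ between domains.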

| Binder | SPOT peptide array binding signal intensity |
| --- | --- |
| B1 | 7.5 |
| B3 | 17.8 |

target: SpCyk3; test: as above
Method in brief: as §1

| Binder | SPOT peptide array binding signal intensity |
| --- | --- |
| B1 | ≤ 0 |
| B3 | 48.5 |

target: SpHof1; test: as above
Method in brief: as §1

| Binder | SPOT peptide array binding signal intensity |
| --- | --- |
| B1 | ≤ 0 |
| B3 | 662 |

target: SpHof1-2; test: as above
Method in brief: as §1

| Binder | SPOT peptide array binding signal intensity |
| --- | --- |
| B1 | ≤ 0 |
| B3 | 126 |

target: SpHof1-3; test: as above
Method in brief: as §1

| Binder | SPOT peptide array binding signal intensity |
| --- | --- |
| B1 | 0.5 |
| B3 | 1580 |

target: SpHse1; test: as above
Method in brief: as §1

| Binder | SPOT peptide array binding signal intensity |
| --- | --- |
| B1 | 2.25 |
| B3 | 1950 |

target: SpLsb1; test: as above
Method in brief: as §1

| Binder | SPOT peptide array binding signal intensity |
| --- | --- |
| B1 | ≤ 0 |
| B3 | 11.5 |

target: SpLsb4; test: as above
Method in brief: as §1

| Binder | SPOT peptide array binding signal intensity |
| --- | --- |
| B1 | ≤ 0 |
| B3 | 610 |

target: SpMyo1; test: as above
Method in brief: as §1

| Binder | SPOT peptide array binding signal intensity |
| --- | --- |
| B1 | 1520 |
| B3 | 75 |

target: SpNbp2; test: as above
Method in brief: as §1

| Binder | SPOT peptide array binding signal intensity |
| --- | --- |
| B1 | 2 |
| B3 | 1010 |

target: SpPex13; test: as above
Method in brief: as §1

| Binder | SPOT peptide array binding signal intensity |
| --- | --- |
| B1 | ≤ 0 |
| B3 | 309 |

target: SpRvs167; test: as above
Method in brief: as §1

| Binder | SPOT peptide array binding signal intensity |
| --- | --- |
| B1 | 5.33 |
| B3 | 49.8 |

target: SpSla1-D1-D2; test: as above
Method in brief: as §1

| Binder | SPOT peptide array binding signal intensity |
| --- | --- |
| B1 | 3 |
| B3 | 4 |

target: SpSla1-D3; test: as above
Method in brief: as §1

| Binder | SPOT peptide array binding signal intensity |
| --- | --- |
| B1 | ≤ 0 |
| B3 | 172 |

target: AgAbp1; test: as above
Method in brief: as §1

| Binder | SPOT peptide array binding signal intensity |
| --- | --- |
| B2 | 10.5 |
| B3 | 11 |

target: AgBbc1; test: as above
Method in brief: as §1

| Binder | SPOT peptide array binding signal intensity |
| --- | --- |
| B2 | ≤ 0 |
| B3 | 89.8 |

target: AgBem1-D1; test: as above
Method in brief: as §1

| Binder | SPOT peptide array binding signal intensity |
| --- | --- |
| B2 | ≤ 0 |
| B3 | 681 |

target: AgBzz1-D1; test: as above
Method in brief: as §1

| Binder | SPOT peptide array binding signal intensity |
| --- | --- |
| B2 | 194 |
| B3 | 120 |

target: AgBzz1-D2; test: as above
Method in brief: as §1

| Binder | SPOT peptide array binding signal intensity |
| --- | --- |
| B2 | 5.5 |
| B3 | 229 |

target: AgCyk3; test: as above
Method in brief: as §1

| Binder | SPOT peptide array binding signal intensity |
| --- | --- |
| B2 | ≤ 0 |
| B3 | 165 |

target: AgFus1; test: as above
Method in brief: as §1

| Binder | SPOT peptide array binding signal intensity |
| --- | --- |
| B2 | ≤ 0 |
| B3 | 1690 |

target: AgHof1; test: as above
Method in brief: as §1

| Binder | SPOT peptide array binding signal intensity |
| --- | --- |
| B2 | 760 |
| B3 | 45 |

target: AgHse1; test: as above
Method in brief: as §1

| Binder | SPOT peptide array binding signal intensity |
| --- | --- |
| B2 | ≤ 0 |
| B3 | 1660 |

target: AgLsb1; test: as above
Method in brief: as §1

| Binder | SPOT peptide array binding signal intensity |
| --- | --- |
| B2 | ≤ 0 |
| B3 | 2.5 |

target: AgLsb4; test: as above
Method in brief: as §1

| Binder | SPOT peptide array binding signal intensity |
| --- | --- |
| B2 | 151 |
| B3 | 1180 |

target: AgMyo5; test: as above
Method in brief: as §1

| Binder | SPOT peptide array binding signal intensity |
| --- | --- |
| B2 | ≤ 0 |
| B3 | 1.5 |

target: AgNbp2; test: as above
Method in brief: as §1

| Binder | SPOT peptide array binding signal intensity |
| --- | --- |
| B2 | ≤ 0 |
| B3 | 669 |

target: AgRvs167; test: as above
Method in brief: as §1

| Binder | SPOT peptide array binding signal intensity |
| --- | --- |
| B2 | ≤ 0 |
| B3 | 15 |

target: AgSho1; test: as above
Method in brief: as §1

| Binder | SPOT peptide array binding signal intensity |
| --- | --- |
| B2 | 16.5 |
| B3 | 814 |

target: AgSla1-D1-D2; test: as above
Method in brief: as §1

| Binder | SPOT peptide array binding signal intensity |
| --- | --- |
| B2 | 2 |
| B3 | 524 |

target: AgSla1-D3; test: as above
Method in brief: as §1

| Binder | SPOT peptide array binding signal intensity |
| --- | --- |
| B2 | 3.75 |
| B3 | 33.8 |

target: CaAbp1-D1; test: as above
Method in brief: as §1

| Binder | SPOT peptide array binding signal intensity |
| --- | --- |
| B2 | 53 |
| B3 | 172 |

target: CaAbp1-D2; test: as above
Method in brief: as §1

| Binder | SPOT peptide array binding signal intensity |
| --- | --- |
| B2 | 33.5 |
| B3 | 120 |

target: CaBbc1; test: as above
Method in brief: as §1

| Binder | SPOT peptide array binding signal intensity |
| --- | --- |
| B2 | 9 |
| B3 | 75 |

target: CaBem1-D1; test: as above
Method in brief: as §1

| Binder | SPOT peptide array binding signal intensity |
| --- | --- |
| B2 | ≤ 0 |
| B3 | 103 |

target: CaBzz1-D1; test: as above
Method in brief: as §1

| Binder | SPOT peptide array binding signal intensity |
| --- | --- |
| B2 | 166 |
| B3 | 819 |

target: CaBzz1-D2; test: as above
Method in brief: as §1

| Binder | SPOT peptide array binding signal intensity |
| --- | --- |
| B2 | 34.8 |
| B3 | 281 |

target: CaCyk3; test: as above
Method in brief: as §1

| Binder | SPOT peptide array binding signal intensity |
| --- | --- |
| B2 | ≤ 0 |
| B3 | 136 |

target: CaFus1; test: as above
Method in brief: as §1

| Binder | SPOT peptide array binding signal intensity |
| --- | --- |
| B2 | 9 |
| B3 | 3550 |

target: CaHof1; test: as above
Method in brief: as §1

| Binder | SPOT peptide array binding signal intensity |
| --- | --- |
| B2 | 0.25 |
| B3 | 6.5 |

target: CaHse1; test: as above
Method in brief: as §1

| Binder | SPOT peptide array binding signal intensity |
| --- | --- |
| B2 | 404 |
| B3 | 588 |

target: CaLsb1; test: as above
Method in brief: as §1

| Binder | SPOT peptide array binding signal intensity |
| --- | --- |
| B2 | 0.5 |
| B3 | 10 |

target: CaLsb4; test: as above
Method in brief: as §1

| Binder | SPOT peptide array binding signal intensity |
| --- | --- |
| B2 | 1300 |
| B3 | 299 |

target: CaMyo5; test: as above
Method in brief: as §1

| Binder | SPOT peptide array binding signal intensity |
| --- | --- |
| B2 | ≤ 0 |
| B3 | 94 |

target: CaNbp2; test: as above
Method in brief: as §1

| Binder | SPOT peptide array binding signal intensity |
| --- | --- |
| B3 | 1020 |

target: CaRvs167; test: as above
Method in brief: as §1

| Binder | SPOT peptide array binding signal intensity |
| --- | --- |
| B3 | 651 |

target: CaRvs167-3; test: as above
Method in brief: as §1

| Binder | SPOT peptide array binding signal intensity |
| --- | --- |
| B3 | 2160 |

target: CaSho1; test: as above
Method in brief: as §1

| Binder | SPOT peptide array binding signal intensity |
| --- | --- |
| B3 | 2110 |

target: CaSla1-D1-D2; test: as above
Method in brief: as §1

| Binder | SPOT peptide array binding signal intensity |
| --- | --- |
| B3 | 43 |

target: CaSla1-D3; test: as above
Method in brief: as §1

| Binder | SPOT peptide array binding signal intensity |
| --- | --- |
| B3 | 585 |

target: ScAbp1; test: as above
Method in brief: as §1

| Binder | SPOT peptide array binding signal intensity |
| --- | --- |
| B3 | 7 |

target: ScBbc1; test: as above
Method in brief: as §1

| Binder | SPOT peptide array binding signal intensity |
| --- | --- |
| B3 | 5.5 |

target: ScBem1-D1; test: as above
Method in brief: as §1

| Binder | SPOT peptide array binding signal intensity |
| --- | --- |
| B3 | 47.5 |

target: ScBzz1-D1; test: as above
Method in brief: as §1

| Binder | SPOT peptide array binding signal intensity |
| --- | --- |
| B3 | 224 |

target: ScBzz1-D2; test: as above
Method in brief: as §1

| Binder | SPOT peptide array binding signal intensity |
| --- | --- |
| B3 | 611 |

target: ScCyk3; test: as above
Method in brief: as §1

| Binder | SPOT peptide array binding signal intensity |
| --- | --- |
| B3 | 145 |

target: ScFus1; test: as above
Method in brief: as §1

| Binder | SPOT peptide array binding signal intensity |
| --- | --- |
| B3 | 1850 |

target: ScHof1; test: as above
Method in brief: as §1

| Binder | SPOT peptide array binding signal intensity |
| --- | --- |
| B3 | 3.25 |

target: ScHse1; test: as above
Method in brief: as §1

| Binder | SPOT peptide array binding signal intensity |
| --- | --- |
| B3 | 2710 |

target: ScLsb1; test: as above
Method in brief: as §1

| Binder | SPOT peptide array binding signal intensity |
| --- | --- |
| B3 | 1 |

target: ScLsb2; test: as above
Method in brief: as §1

| Binder | SPOT peptide array binding signal intensity |
| --- | --- |
| B3 | 9 |

target: ScLsb3; test: as above
Method in brief: as §1

| Binder | SPOT peptide array binding signal intensity |
| --- | --- |
| B3 | 706 |

target: ScLsb4; test: as above
Method in brief: as §1

| Binder | SPOT peptide array binding signal intensity |
| --- | --- |
| B3 | 80 |

target: ScMyo3; test: as above
Method in brief: as §1

| Binder | SPOT peptide array binding signal intensity |
| --- | --- |
| B3 | 15.5 |

target: ScMyo5; test: as above
Method in brief: as §1

| Binder | SPOT peptide array binding signal intensity |
| --- | --- |
| B3 | 14 |

target: ScNbp2; test: as above
Method in brief: as §1

| Binder | SPOT peptide array binding signal intensity |
| --- | --- |
| B3 | 715 |

target: ScPex13; test: as above
Method in brief: as §1

| Binder | SPOT peptide array binding signal intensity |
| --- | --- |
| B3 | 86.5 |

target: ScRvs167; test: as above
Method in brief: as §1

| Binder | SPOT peptide array binding signal intensity |
| --- | --- |
| B3 | 47 |

target: ScSho1; test: as above
Method in brief: as §1

| Binder | SPOT peptide array binding signal intensity |
| --- | --- |
| B3 | 2000 |

target: ScSla1-D1-D2; test: as above
Method in brief: as §1

| Binder | SPOT peptide array binding signal intensity |
| --- | --- |
| B3 | 322 |

target: ScSla1-D3; test: as above
Method in brief: as §1

| Binder | SPOT peptide array binding signal intensity |
| --- | --- |
| B3 | 232 |

target: SpAbp1-D1; test: as above
Method in brief: as §1

| Binder | SPOT peptide array binding signal intensity |
| --- | --- |
| B3 | 50.5 |

target: SpBbc1; test: as above
Method in brief: as §1

| Binder | SPOT peptide array binding signal intensity |
| --- | --- |
| B3 | 27 |

target: SpBzz1-D1; test: as above
Method in brief: as §1

| Binder | SPOT peptide array binding signal intensity |
| --- | --- |
| B3 | 1440 |
